The first experiment in a line: binders of probe aFGF2 on microarray, primary screen, stem cell growth factor project, biochemical, small-molecule microarray, fluorescence 635/667 (AID 1067).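 Note: measures binding of biotinylated aFGF2 protein to printed compounds on slides; z-score merges feature fluorescence and signal-to-noise across triplicate slides.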 Particulars: higher = more signal.
The compound `C=CCOC(=O)[C@@H]1[C@H]2C(=O)O[C@H](c3ccccc3)[C@H](c3ccccc3)N2[C@H](c2ccc(OCCOC(=O)[C@@H]3C[C@@H]4C(=O)N5CCC[C@H]5C(=O)N4[C@@H]3c3ccc(O)cc3)cc2)[C@@]12C(=O)Nc1ccc(I)cc12` displayed a composite z-score of -0.0958.
`CCN(CC)c1ccc(N2CC=CC34O[C@@H]5/C=C\CCCOC(=O)C5[C@H]3C(=O)N(CCO)[C@@H]4C2=O)cc1` (some centres undefined): the composite z-score is -0.0785.
In turn, `C=CCNC(=O)[C@@H]1[C@H]2C(=O)O[C@H](c3ccccc3)[C@H](c3ccccc3)N2[C@H](c2ccc(OCCO)cc2)[C@@]12C(=O)Nc1ccc(C#CCCO)cc12` yielded a composite z-score of 0.162.
On the same count and under the same terms, with `COC(=O)C(CC#Cc1ccc2c(c1)[C@]1(C(=O)N2)[C@H](c2ccc(O)cc2)N2[C@H](c3ccccc3)[C@H](c3ccccc3)OC(=O)[C@H]2[C@@H]1C(=O)Nc1nc2ccccc2s1)C(=O)OC` the figure was 0.0402; with `CCOC(=O)C[C@H]1[C@H](OC(=O)c2cc3ccccc3oc2=O)[C@@H](NC(=O)C2CCCCC2)c2cc(OCCCO)ccc2N1C(=O)c1ccccc1`, -0.121.
Compound `C=CC[C@@]1(C(N)=O)N=C(c2ccc(OCCCO)cc2)O[C@@H]1c1ccccc1CN=[N+]=[N-]` registered a composite z-score of -0.0193.
The compound `COc1ccc([Si](C)(C)[C@H]2[C@H](CCO)O[C@@]3(C(=O)N(C)c4c(Br)cc(C)cc43)[C@@H]2C)cc1` came in with a composite z-score of -0.116.
As to `C[C@@]1([C@@H](NC(=O)c2ccccc2)c2ccc(-c3ccccc3)cc2)C[C@H]1C1CCCCC1`, the composite z-score stood at 0.0891.
On the same count and under the same terms, with `O=C1NC(=O)C2C1C=CC(C(O)C(c1ccccc1)c1ccccc1)N2Nc1ccc(Cl)cc1Cl` (centres undefined) the figure was 0.103; with `COCCOC(=O)N1C(=O)[C@@]2(c3cc(C#Cc4ccc(OC)cc4)ccc31)[C@H](C(N)=O)[C@H]1C(=O)O[C@H](c3ccccc3)[C@H](c3ccccc3)N1[C@@H]2c1ccccc1OCCO`, 0.0918.
`C#CCN(Cc1ccccc1Br)C(/C=C/c1ccccc1)CO` (centres undefined) registered a composite z-score of -0.148.
As for `CCCN1C(=O)[C@]2(CCS(=O)(=O)c3ccccc3)N=C(c3ccc(OCCCO)cc3)O[C@@H]2c2ccccc21`, the composite z-score is -0.0027.
Same read-out and setting: with `COCCOC(=O)N1C(=O)[C@@]2(c3cc(C#CCCO)ccc31)[C@H](C(=O)Nc1nc3ccccc3s1)[C@H]1C(=O)O[C@H](c3ccccc3)[C@H](c3ccccc3)N1[C@@H]2c1ccc(OCCO)cc1` the figure was -0.0824.
In turn, `CCCCC(=C=CC[C@@H](O)c1ccccc1OCCO)CCO` showed a composite z-score of -0.0367.

A further experiment is described as follows: binders of probe aFGF10 on microarray, primary screen, stem cell growth factor project, biochemical, small-molecule microarray, fluorescence 635/667 (AID 1071).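 Note: score merges 667 nm spot intensity and signal to noise from triplicate slides.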 Particulars: higher = more signal.
Turning to `O=C1O[C@H](c2ccccc2)[C@H](c2ccccc2)N2[C@H]1[C@@H](C(=O)Nc1nc3ccccc3s1)[C@]1(C(=O)Nc3ccc(C#CCCO)cc31)[C@H]2c1ccc(OCCO)cc1`, the composite z-score was determined as 1.14.
The same measure, in the same setting: to `O=C1OCCC/C=C\[C@H]2OC34C=CCN(Cc5ccccc5)C(=O)[C@H]3N(CCCCCCO)C(=O)[C@@H]4C12` (some centres undefined) belongs -0.437; to `C=CC[C@]1(C(=O)N2CCCCC2)N=C(c2ccc(OCCCO)cc2)O[C@H]1c1ccccc1`, 0.452.
Same read-out and setting: to `COc1ccc(C(=O)O[C@H]2CC[C@]3(C)C4=C(CCC3C2(C)C)[C@]2(C)CC[C@H]([C@H](C)CCCC(C)C)[C@@]2(C)CC4)cc1` (some centres undefined) belongs 0.338; to `C[C@]1(C(=O)NC2CC2)c2ccccc2C(=O)N(Cc2cc(C(F)(F)F)cc(C(F)(F)F)c2)[C@H]1c1ccc(CO)cc1`, 0.31.
`NCCCCCNC(=O)[C@@H]1C[C@@H]2C(=O)NCC(=O)N2[C@@H]1c1ccc(O)cc1` showed a composite z-score of 0.975.
On the same count and under the same terms, to `[N-]=[N+]=Nc1ccccc1C[C@@]1(C(=O)NCCN2CCOCC2)N=C(c2ccc(OCCCO)cc2)O[C@@H]1c1ccccc1` belongs 0.409; to `Cc1ccc(S[C@]2(C(=O)NC3CC3)CC(=O)N(C3Cc4ccccc4C3)[C@@H]2c2ccc(CO)cc2)cc1`, -0.563.
Still for that read-out and setting: with `C=C(/C(=C/C[C@@H](OC(C)=O)c1ccc(OCCO)cc1)c1cnc2ccccc2c1)C(C)C` the figure was 0.164; with `CC1(C)[C@@H]2CC(C(O)C3C=CC4C(=O)N(c5ccccc5)C(=O)C4N3Nc3ccccc3)=C[C@H]1C2` (some centres undefined), 0.45; with `COC(=O)[C@@]1(Cc2ccc(F)cc2)[C@H]2c3cc(C(=O)N4CCCC4)n(Cc4cc(C)n(C)n4)c3C[C@H]2CN1C(=O)c1ccccc1`, 0.741.
Compound `CC1CC/C=C\[C@H]2OC34C=CCN(c5ccc(Cl)cc5)C(=O)[C@H]3N(CCO)C(=O)[C@]4(C)C2C(=O)O1` (some centres undefined) yielded a composite z-score of -0.472.
On the same count and under the same terms, with `O=C1O[C@H](c2ccccc2)[C@H](c2ccccc2)N2[C@H]1[C@@H](C(=O)O)[C@]1(C(=O)Nc3ccc(C#CCCO)cc31)[C@H]2c1ccc(O)cc1` the figure was -0.0925; with `COc1cc2c(cc1O)C=[N+](Cc1cccc(OC(F)(F)F)c1)CC2`, -0.0214.
On the same count and under the same terms, with `COC(=O)c1c(CC[C@@H](CO)NC(=O)N[C@H](Cn2cc(Cc3ccccc3)nn2)C(C)C)oc(C(C)=O)c1C(=O)OC` the figure was 1.09.
Same read-out and setting: with `O=C1O[C@H](c2ccccc2)[C@H](c2ccccc2)N2[C@H]1[C@@H](C(=O)N1CCN(c3ncccn3)CC1)[C@]1(C(=O)Nc3ccc(C#CC4=CCCCC4)cc31)[C@H]2c1ccc(O)cc1` the figure was 0.768; with `CN(C)CCCNC(=O)[C@@]1(c2ccc([N+](=O)[O-])cc2)CC(=O)N(C2CCCCC2)[C@@H]1c1ccc(CO)cc1`, -0.466; with `COc1ccc(C#Cc2ccc3c(c2)[C@]2(C(=O)N3)[C@H](c3ccccc3OCCO)N3[C@H](c4ccccc4)[C@H](c4ccccc4)OC(=O)[C@H]3[C@@H]2C(=O)O)cc1`, 1.16.
`COc1ccc([C@H]2OC[C@@H]3CC4(CC=CC4)C(=O)N32)cc1` yielded a composite z-score of 0.479.
Still for that read-out and setting: with `COc1ccc(C(O)C2C=CC3C(=O)NC(=O)C3N2Nc2ccccn2)c2ccccc12` (centres undefined) the figure was 0.246.
Still for that read-out and setting: with `Cc1ccc(S[C@]2(C(=O)NC(C)C)CC(=O)N(Cc3ccccc3Cl)[C@@H]2c2ccc(CO)cc2I)cc1` the figure was -0.719; with `C=CCOC(=O)[C@@H]1[C@H]2C(=O)O[C@H](c3ccccc3)[C@H](c3ccccc3)N2[C@H](c2ccc(OCCOC(=O)[C@@H]3C[C@@H]4C(=O)N5CCC[C@H]5C(=O)N4[C@@H]3c3ccc(O)cc3)cc2)[C@@]12C(=O)Nc1ccc(I)cc12`, 0.235; with `CCN(CC)c1ccc(N2CC=CC34O[C@@H]5/C=C\CCCOC(=O)C5[C@H]3C(=O)N(CCO)[C@@H]4C2=O)cc1` (some centres undefined), -0.715.
On the same count and under the same terms, to `C=CCNC(=O)[C@@H]1[C@H]2C(=O)O[C@H](c3ccccc3)[C@H](c3ccccc3)N2[C@H](c2ccc(OCCO)cc2)[C@@]12C(=O)Nc1ccc(C#CCCO)cc12` belongs 0.944; to `COC(=O)C(CC#Cc1ccc2c(c1)[C@]1(C(=O)N2)[C@H](c2ccc(O)cc2)N2[C@H](c3ccccc3)[C@H](c3ccccc3)OC(=O)[C@H]2[C@@H]1C(=O)Nc1nc2ccccc2s1)C(=O)OC`, 1.08.
`CCOC(=O)C[C@H]1[C@H](OC(=O)c2cc3ccccc3oc2=O)[C@@H](NC(=O)C2CCCCC2)c2cc(OCCCO)ccc2N1C(=O)c1ccccc1` registered a composite z-score of 0.642.
Turning to `C=CC[C@@]1(C(N)=O)N=C(c2ccc(OCCCO)cc2)O[C@@H]1c1ccccc1CN=[N+]=[N-]`, the composite z-score is 0.291.
The compound `COc1ccc([Si](C)(C)[C@H]2[C@H](CCO)O[C@@]3(C(=O)N(C)c4c(Br)cc(C)cc43)[C@@H]2C)cc1` yielded a composite z-score of 0.243.
On the same count and under the same terms, to `C[C@@]1([C@@H](NC(=O)c2ccccc2)c2ccc(-c3ccccc3)cc2)C[C@H]1C1CCCCC1` belongs -0.227.
Same read-out and setting: to `O=C1NC(=O)C2C1C=CC(C(O)C(c1ccccc1)c1ccccc1)N2Nc1ccc(Cl)cc1Cl` (centres undefined) belongs 0.501; to `COCCOC(=O)N1C(=O)[C@@]2(c3cc(C#Cc4ccc(OC)cc4)ccc31)[C@H](C(N)=O)[C@H]1C(=O)O[C@H](c3ccccc3)[C@H](c3ccccc3)N1[C@@H]2c1ccccc1OCCO`, 1.11; to `C#CCN(Cc1ccccc1Br)C(/C=C/c1ccccc1)CO` (centres undefined), 0.0126.
On the same count and under the same terms, with `CCCN1C(=O)[C@]2(CCS(=O)(=O)c3ccccc3)N=C(c3ccc(OCCCO)cc3)O[C@@H]2c2ccccc21` the figure was 0.572; with `COCCOC(=O)N1C(=O)[C@@]2(c3cc(C#CCCO)ccc31)[C@H](C(=O)Nc1nc3ccccc3s1)[C@H]1C(=O)O[C@H](c3ccccc3)[C@H](c3ccccc3)N1[C@@H]2c1ccc(OCCO)cc1`, 0.871; with `CCCCC(=C=CC[C@@H](O)c1ccccc1OCCO)CCO`, 0.352.

For the origin of these results see PubChem BioAssay.
